# An excerpt weighted towards active compounds, which were near 11% of everything screened.
# HPGD block: qHTS Assay for Inhibitors of HPGD (15-Hydroxyprostaglandin Dehydrogenase) | AID 894, 2007 | Potency, µM, without a hit: at the top dose activity change, negative = inhibition, most hits filed as inhibitors | 150,000 tested, 4.3% active | purified HPGD, NADH fluorescence kinetic, PGE2 substrate; also: potency is read from the fitted curve at half-maximal effect
# Target sequence (P15428 whole entry, looked up): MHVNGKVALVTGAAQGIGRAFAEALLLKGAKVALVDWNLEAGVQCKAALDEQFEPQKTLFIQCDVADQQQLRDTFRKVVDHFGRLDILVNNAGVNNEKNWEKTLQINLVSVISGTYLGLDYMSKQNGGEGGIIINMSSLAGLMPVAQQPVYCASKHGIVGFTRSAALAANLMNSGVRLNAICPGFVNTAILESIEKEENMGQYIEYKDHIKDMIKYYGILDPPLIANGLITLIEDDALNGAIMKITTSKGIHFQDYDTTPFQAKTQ
#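 20 nM HPGD preincubated 15 min at room temperature with compound in 50 mM Tris-HCl pH 8, 0.01% Tween 20. Started with 1 mM NAD+ and 30 uM prostaglandin E2; NADH fluorescence (360/450 nm) read 5 times over 30-s intervals, last minus first.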
# IMPase inh: qHTS Assay for Identifying the Cell-Membrane Permeable IMPase Inhibitors | Inositol monophosphatase 1 (Rattus norvegicus), P97697 | CHO-M1 cells, IP1 accumulation, HTRF TR-FRET ratio | inhibition (IP1 accumulation), % at 46.1 µM | 120,000 tested, under 10 active | AID 901, 2007; active = well fitted curve in the direction sought with a large enough effect in the signal ratio, not every such curve was filed as active; inconclusive = small, poorly fitted or top-dose-only effect, or a change in a side signal; inactive = no such curve, though single readings can be large or run the other way; the % refers to the signal ratio;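 also: cells stimulated with carbachol in lithium chloride buffer; plate controls were DMSO basal wells for no effect and reference inhibitor wells for full effect; higher means more IMPase inhibition seen as more IP1 and lower FRET ratio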
# Target sequence (P97697 whole entry, looked up): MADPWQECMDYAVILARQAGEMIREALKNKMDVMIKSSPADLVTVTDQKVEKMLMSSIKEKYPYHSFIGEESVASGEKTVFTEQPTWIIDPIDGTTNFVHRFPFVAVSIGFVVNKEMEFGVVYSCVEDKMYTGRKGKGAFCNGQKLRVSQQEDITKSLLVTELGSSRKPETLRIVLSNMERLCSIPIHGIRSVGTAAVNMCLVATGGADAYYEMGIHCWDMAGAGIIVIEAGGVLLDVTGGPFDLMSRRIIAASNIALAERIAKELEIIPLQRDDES
#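 Seeded CHO-M1 cells were dosed with compound at up to 46 uM, stimulated with carbachol for 30 min, then lysed in IP-One detection reagents. Higher IP1 lowers the TR-FRET signal.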
# PNC inhibitor: High Content Assay for Compounds that inhibit the Assembly of the Perinucleolar Compartment; 140,000 tested, 3.1% active; activity change (PNC), negative = inhibition, % at 10 µM; PC3M PTB-GFP, PNC prevalence imaging, 16 h; hits give low values;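 active = readout at or below -70, meaning at least 70% loss of cells showing the perinucleolar compartment, a nuclear body marking cancer cells; inconclusive = readout between -30 and a set limit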;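 also: plate controls were DMSO wells for no effect and camptothecin positive control wells for full effect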
#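 PC3M cells stably expressing PTB-GFP, 750–1000 cells/well, treated 16 h at 37 °C with compound (23 nl of library stock), in duplicate. After paraformaldehyde fixation and Hoechst stain, imaged at 20x; PNC prevalence scored by image analysis.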
# IMPase Li cell: qHTS Assay for Identifying the Cell-Membrane Permeable IMPase Inhibitors: Potentiation with Lithium | CHO-M1 cells, IP1 TR-FRET (IP-One), carbachol + lithium | Potency, µM (highest dose often 59.4 µM), without a hit: at the highest dose activity, negative = IMPase inhibition, actives largely listed as inhibitors | 210,000 tested, 0.35% active | AID 1457, 2008; active = well fitted inhibition curve with a large enough effect; inconclusive = small, poorly fitted or top-dose-only effect; inactive = no such curve, though single readings can be large or run the other way;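 also: IP1 builds up when IMPase is blocked and the TR-FRET signal falls; potency is read from the fitted curve at half-maximal effect; plate controls were basal vehicle for no effect and high inhibitor control for full effect; nearly all actives have a fitted effect of over 50% in size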
#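 Lithium-sensitised IP1 accumulation assay; M1-expressing CHO cells treated 30 min at 37C with compound. Competitive antibody detection by time-resolved FRET followed a 10 min room-temperature lysis step.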
# ALDH1A1 inh: qHTS Assay for Inhibitors of Aldehyde Dehydrogenase 1 (ALDH1A1) | 220,000 tested, 7.3% active | Potency, µM (titrated, usually from 75.3 µM), inactives show at the top dose activity, negative = inhibition, hits mostly inhibitors | Purified ALDH1A1, NADH fluorescence, propionaldehyde substrate | Aldehyde dehydrogenase 1A1 (Homo sapiens), P00352;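 also: potency is read from the fitted curve at half-maximal effect; plate controls were no enzyme wells and a reference inhibitor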
# * = called active by the depositor; i = inactive; ? = inconclusive; · = no result shown; ! = not confirmed by another sample; [ ] = dose if it differs, or a comment. Unless noted, calls follow the shape of the dose curve; as a rule, active = well fitted inhibition curve with a large enough effect (not every such curve was filed as active); inconclusive = small, poorly fitted or top-dose-only effect, or another doubt; inactive = no such curve, though single readings can be large or run the other way. Unless noted, % is scaled to controls: 0 for no effect and ±100 for the full control effect.
SMILES,HPGD block,IMPase inh,PNC inhibitor,IMPase Li cell,ALDH1A1 inh
Cc1c(Cl)ccc2c1NC(=O)[C@]21N[C@@H](CCC(N)=O)[C@H]2C(=O)N(c3ccc(F)cc3)C(=O)[C@H]21,-6%,18,-21,-3%[38.3 µM],14µM*
CCOC(=O)N1CCN(C(=O)c2cccc(NS(=O)(=O)c3ccc(F)c(F)c3)c2)CC1,-2%,·,-89*,-1%,18%
COc1ccccc1N1CCN(CCC(=O)Nc2ccc3c(c2)OCO3)CC1,-8%,-1,-23,-13%[38.3 µM],-3%
CC(=O)NCCNc1ccnc(-c2ccccc2C)n1,·,·,·,2%,?
CCCCS(=O)(=O)/C=C\C1C2C=CC(C2)C1S(=O)(=O)CCCC (centres undefined),1%,3,41,1%[38.3 µM],?
Cn1c(C(=O)N2CCN(C(=O)c3ccco3)CC2)cc2c(=O)n3ccccc3nc21,?,?,?,10µM*,?
CCC(c1nnc(SCC(=O)NCCc2ccc(Cl)cc2Cl)o1)N(C)C (centres undefined),14µM*,0,13,5%[38.3 µM],16µM*
O=C1c2ccccc2C(=O)N1Nc1ccccc1,-6%,-5,-106*,0%[38.3 µM],-5%
S=c1[nH]nc(COc2ccc(Cl)cc2)o1,?,2,5,-5%[38.3 µM],3.5µM*
Cc1cc(=O)[nH]c(SCC(=O)Nc2nnc(CC(C)C)s2)n1,32µM*,10,2,17%[38.3 µM],-4%
N#Cc1cccc(NC(=O)CN2NS(=O)(=O)c3ccccc3C2=O)c1,16µM*,-5,45,7%[38.3 µM],-11%
O=C(Cn1[nH]c(=O)c2ccccc2c1=O)OCC(=O)N1CCc2ccccc2C1,-12%,0,44,-3%[38.3 µM],1%
Nc1nc(Cl)nc2c1ncn2[C@@H]1O[C@@H](COP(=O)(O)OP(=O)(O)OP(=O)(O)O)[C@@H](O)[C@H]1O,·,1,·,·,·
CCOc1ccc(OCC)c(Nc2cc(C)nc3ncnn23)c1,4.5µM*,-3,-23,25%[38.3 µM],1%
COc1ccccc1NC(=O)C1=C(C)NC(SCC(=O)c2ccccc2)=C(C#N)C1c1ccco1 (centres undefined),?,-1,?,7%[38.3 µM],14µM*
Cc1ccc2nc(N3CCOCC3)c(C=O)c(=O)n2c1,·,·,·,6%,25µM*
CCOC(=O)c1sc(NC(=O)C(C)Sc2nc(-c3ccccc3)cc(C(F)(F)F)n2)c(C(=O)OC)c1C (centres undefined),·,-6,·,·,·
O=c1c2c(n3cnnc3n1-c1ccccc1)-c1ccccc1CC21CCCC1,-7%,·,19,-1%,?
O=C(CSc1nc2c(sc3ccccc32)c(=O)n1CCc1ccccc1)NCc1ccco1,-20%,-1,24,-8%[38.3 µM],1%
CC(=O)O[C@]1(C(C)=O)CC[C@H]2[C@@H]3C[C@H](C)C4=CC(=O)CC[C@]4(C)[C@H]3CC[C@@]21C,-1%,·,13,-1%,32µM*!
COc1cccc(OC)c1C(=O)Nc1ccc2c(c1)Cc1ccccc1-2,·,·,·,14%,5%
CC1CCCC/C1=N\Nc1ccc(S(N)(=O)=O)cc1[N+](=O)[O-] (centres undefined),-11%,·,-8,6%,-8%
Cc1ccccc1NC(=O)N1CCN(C/C=C/c2ccccc2)CC1,·,·,·,8%,9%
O=C[C@@H]1CCCN1C(=O)[C@@H]1CCCN1C(=O)OCc1ccccc1,·,·,·,11%,7.9µM*
O=C(CNS(=O)(=O)c1ccccc1)OCC(=O)c1ccc(OC(=O)c2ccccc2)cc1,-3%,1,82,-12%[38.3 µM],-2%
CC1CCC/C(=C\Nc2ccc3c(c2)OCO3)C1=O (centres undefined),?,10,18,8%[38.3 µM],13µM*
CCOC(=O)C1=C(c2ccccc2)NC(=O)NC1c1cc(Br)c(O)c(OC)c1 (centres undefined),·,·,·,6%,22µM*
CCc1cc(=O)oc2cc(C)c3c(-c4ccc(F)cc4)coc3c12,·,8,·,·,·
O=C(Nc1ccccc1N1CCCCC1)c1ccc(-c2ccc(Cl)cc2)o1,?,·,-82*,11%,i
CN1C(=O)C(CC(=O)Nc2ccc(F)cc2)N(Cc2cccs2)C1=S (centres undefined),·,·,·,·,2%

# Screening data as filed in PubChem BioAssay.
